Results filed as inconclusive are left out. The source made the active and inactive calls. Rule for the calls: active = hit-call score of the fitted dose curve at least 0.9, where 1 is the maximum; inconclusive = response in the unintended direction; inactive = score below 0.9.

Drawing on PubChem BioAssay (EPA / NIEHS), this text covers AC50 and outcome for one molecule.

Experiment [1] deals with Estrogen receptor beta (Homo sapiens) (UniProt Q92731). Put plainly: ATG_hERb_XSP1: Attagene TRANS-FACTORIAL Multi-Species (XSP1) HepG2 Assay for human Estrogen Receptor (ESR2) (AID 2283788). In short, it runs like this: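 Multiplexed trans-activation in transfected HepG2: ERβ-Gal4 reporter transcripts after 24 h treatment, detected by RT-PCR plus capillary electrophoresis.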

Experiment [2] can be described thus: ATG_M_19_XSP1: Attagene TRANS-FACTORIAL Multi-Species (XSP1) HepG2 Assay for M19 Transcription Factor (Internal Marker) (AID 2283798). In short, it runs like this:
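Readout is reporter mRNA induction quantified via RT-PCR, 6-FAM labeling, HpaI digestion and capillary electrophoresis, fitted in the positive direction versus DMSO baseline. Transfected HepG2 cells exposed 24 h, medium including 3 nM 6-alpha-fluorotestosterone.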

Experiment [3] deals with zebrafish Peroxisome Proliferator-activated Receptor gamma (PPARg), gene 557037. The experiment is described as follows: ATG_zfPPARg_XSP1: Attagene TRANS-FACTORIAL Multi-Species (XSP1) HepG2 Assay for zebrafish Peroxisome Proliferator-activated Receptor gamma (PPARg) (AID 2283801). The method, boiled down: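 Trans-activation readout of chimeric zebrafish PPARg–GAL4 in transiently transfected human HepG2 cells, 24 h chemical exposure (medium includes 3 nM 6-alpha-fluorotestosterone). Reporter transcripts measured by RT-PCR and capillary electrophoresis, fitted as gain over DMSO.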

Experiment [4] deals with Nuclear receptor subfamily 1 group I member 2 (Mus musculus) (UniProt O54915). Put plainly: ATG_mPXR_XSP1: Attagene TRANS-FACTORIAL Multi-Species (XSP1) HepG2 Assay for mouse Pregnane X Receptor (PXR) (AID 2283803). The protocol: ATG_XSP1_multi-species_TRANS is a cell-based, multiplexed assay created by modifying the existing Attagene TRANS-FACTORIAL system to include a panel of nuclear receptors from some or all the following species: human (Homo sapiens), mouse (Mus musculus), frog (Xenopus laevis), zebrafish (Danio rerio), chicken (Gallus gallus), and turtle (Chrysemys picta). The ECOTOX-FACTORIAL format uses HepG2, a human liver cell line, with measurements taken at 24 hours after chemical dosing in a 24-well plate. Xsp1 included 3 nM 6-alpha-fluorotestosterone to partially stimulate the androgen receptor.ATG_mPXR_XSP1 is one of 29 assay components measured or calculated from the ATG_XSP1_multi-species_TRANS assay. It is designed to make measurements of mRNA induction, a form of inducible reporter, as detected with fluorescence intensity signals by Reverse transcription polymerase chain reaction (RT-PCR) and Capillary electrophoresis technology.The assay endpoint ATG_mPXR_XSP1 was analyzed in the positive analysis fitting direction relative to DMSO as the negative control and baseline of activity. […] Furthermore, this assay endpoint can be referred to as a primary readout, because this assay has produced multiple assay endpoints where this one serves a reporter gene function. […]

In experiment [5] the test system is turtle Thyroid Hormone Receptor, alpha (TRa), gene 101949057. Put plainly: ATG_trTRa_XSP1: Attagene TRANS-FACTORIAL Multi-Species (XSP1) HepG2 Assay for turtle Thyroid Hormone Receptor, alpha (TRa) (AID 2283806). In short, it runs like this: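 After 24 h chemical exposure, reporter transcripts were measured by RT-PCR with fluorescent primer extension, HpaI digestion and capillary electrophoresis. Cells were transiently transfected HepG2 expressing exogenous NR-Gal4 chimeras; medium contained 3 nM 6-alpha-fluorotestosterone; fitted upward relative to DMSO.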

Experiment [6] in a line: ATG_XTT_Cytotoxicity_XSP1: Cytotoxicity Assessment in the Attagene TRANS-FACTORIAL Multi-Species (XSP1) HepG2 Assay (AID 2283810). The method, boiled down:
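XTT viability readout taken at 24 hours post-dosing in HepG2 liver cells co-treated with 3 nM 6-alpha-fluorotestosterone. Signal loss relative to DMSO controls reflects cytotoxicity.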

Estrogen receptor beta (Homo sapiens), sequence (Q92731 whole entry, looked up, the tested form may be a part): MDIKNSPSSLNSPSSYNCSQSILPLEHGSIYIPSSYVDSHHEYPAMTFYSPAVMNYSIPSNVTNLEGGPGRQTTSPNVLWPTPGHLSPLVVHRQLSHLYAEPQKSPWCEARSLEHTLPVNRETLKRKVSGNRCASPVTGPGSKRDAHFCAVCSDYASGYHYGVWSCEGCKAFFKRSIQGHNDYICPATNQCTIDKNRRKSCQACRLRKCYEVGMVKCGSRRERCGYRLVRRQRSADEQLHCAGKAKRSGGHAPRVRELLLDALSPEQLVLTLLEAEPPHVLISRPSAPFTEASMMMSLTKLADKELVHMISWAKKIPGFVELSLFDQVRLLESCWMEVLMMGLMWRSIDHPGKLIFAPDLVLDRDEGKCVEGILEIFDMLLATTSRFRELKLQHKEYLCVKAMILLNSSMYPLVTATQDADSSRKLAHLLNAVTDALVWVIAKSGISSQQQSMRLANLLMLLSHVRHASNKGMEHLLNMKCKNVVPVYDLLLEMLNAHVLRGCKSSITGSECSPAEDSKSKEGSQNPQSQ
Nuclear receptor subfamily 1 group I member 2 (Mus musculus), sequence (O54915 whole entry, looked up): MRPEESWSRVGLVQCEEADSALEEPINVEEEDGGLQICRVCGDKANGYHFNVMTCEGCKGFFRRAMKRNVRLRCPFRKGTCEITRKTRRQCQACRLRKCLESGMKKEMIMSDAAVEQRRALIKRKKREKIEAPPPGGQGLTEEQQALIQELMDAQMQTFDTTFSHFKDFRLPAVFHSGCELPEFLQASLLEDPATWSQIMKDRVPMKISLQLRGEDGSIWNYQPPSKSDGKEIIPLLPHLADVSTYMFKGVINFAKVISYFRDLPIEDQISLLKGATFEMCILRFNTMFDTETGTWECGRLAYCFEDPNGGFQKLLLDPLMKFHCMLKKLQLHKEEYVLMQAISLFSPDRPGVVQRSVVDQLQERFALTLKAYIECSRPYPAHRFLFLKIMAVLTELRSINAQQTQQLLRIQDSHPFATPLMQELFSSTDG

With `C(=C(c1ccccc1)c1ccccc1)c1ccccc1`, the half-maximal activity concentration (AC50) in experiment [1] was 0.017 µM (active). In addition, the call in experiment [2], in experiment [3], in experiment [4], in experiment [5] and in experiment [6] was inactive.
